Screens: PubChem BioAssay, National Center for Advancing Translational Sciences (NCATS)
Compounds with a hit are over-represented: about 11% of the library has one in this group of screens.
ALDH1A1 block: inhibitors of human aldehyde dehydrogenase 1A1 | P00352 | Purified ALDH1A1, NADH fluorescence, propionaldehyde substrate | Potency, µM (highest dose often 75.3 µM), actives largely listed as inhibitors | 7.3% of 220,000 active | AID 1030
Target sequence (P00352 whole entry, looked up): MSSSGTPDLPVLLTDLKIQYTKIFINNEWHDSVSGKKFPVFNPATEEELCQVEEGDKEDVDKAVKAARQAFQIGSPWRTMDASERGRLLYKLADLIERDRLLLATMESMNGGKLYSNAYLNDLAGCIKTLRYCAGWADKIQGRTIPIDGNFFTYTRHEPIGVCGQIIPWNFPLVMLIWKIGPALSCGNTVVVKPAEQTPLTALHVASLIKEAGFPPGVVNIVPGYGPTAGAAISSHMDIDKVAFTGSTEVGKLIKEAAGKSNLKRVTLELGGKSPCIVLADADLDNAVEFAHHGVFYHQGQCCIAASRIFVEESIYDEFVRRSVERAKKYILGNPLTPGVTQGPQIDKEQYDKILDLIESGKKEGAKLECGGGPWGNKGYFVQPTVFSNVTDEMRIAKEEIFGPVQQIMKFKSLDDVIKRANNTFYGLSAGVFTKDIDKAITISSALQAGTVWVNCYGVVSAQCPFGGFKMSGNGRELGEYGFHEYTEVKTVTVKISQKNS
HPGD inh: inhibitors of human 15-hydroxyprostaglandin dehydrogenase (HPGD) | P15428 | purified HPGD, NADH fluorescence kinetic, PGE2 substrate | Potency, µM, actives largely listed as inhibitors | 4.3% of 150,000 active
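NADH formation kinetics: reaction with 30 uM PGE2 and 1 mM NAD+ (final), 20 nM enzyme, Tris-HCl pH 8 with Tween 20, after 15 min compound preincubation at room temperature. Fluorescence change, last versus first of five reads.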
PNC assembly inh: perinucleolar compartment assembly inhibition | activity change (PNC), negative = inhibition, % at 10 µM | AID 2417 | PC3M PTB-GFP, PNC prevalence imaging, 16 h; stronger effect = lower value | 3.1% of 140,000 active;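 active = readout at or below -70, meaning at least 70% loss of cells showing the perinucleolar compartment, a nuclear body marking cancer cells; inconclusive = readout between -30 and a set limit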
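PC3M cells stably expressing PTB-GFP, 750–1000 cells/well, treated 16 h at 37 °C with compound (23 nl of library stock), in duplicate. After paraformaldehyde fixation and Hoechst stain, imaged at 20x; PNC prevalence scored by image analysis.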
Of the large screens only hits and unclear results are named; the others gave an inactive call. Unless noted, calls follow the shape of the dose curve; as a rule, active = well fitted inhibition curve with a large enough effect (not every such curve was filed as active); inconclusive = small, poorly fitted or top-dose-only effect, or another doubt; inactive = no such curve, though single readings can be large or run the other way.

COc1ccc(C(=O)N2CCC(C(=O)Nc3ccccc3OC)CC2)cc1	PNC assembly inh -85
O=C(CSc1ccccc1)Nc1nccs1	none (no result: HPGD inh, PNC assembly inh)
Nc1nncn1C(=O)CCc1ccccc1	none
O=C(O)/C=C\C(=O)Nc1ccc2c(c1)C(=O)c1cc(F)ccc1-2	ALDH1A1 block inconclusive (no result: PNC assembly inh)
O=S(=O)(c1ccc(F)cc1)N1CCN(c2ccccc2)CC1	ALDH1A1 block inconclusive, HPGD inh inconclusive
Cc1ccc(-c2nnc(N3CCCCC3)c3ccccc23)cc1S(=O)(=O)N1CCN(C)CC1	none
c1ccc(N2CCN(c3cnc4ccccc4n3)CC2)cc1	ALDH1A1 block inconclusive, HPGD inh 22.4µM
O=C(Nc1ccc(S(=O)(=O)Nc2ncccn2)cc1)C1=NN(c2ccccc2)C(=O)CC1	none (no result: HPGD inh, PNC assembly inh)
CCCCCCCn1ccc(=N)cc1	none
CCC(C)n1c(SC(C)C#N)nc2ccccc2c1=O (centres undefined)	ALDH1A1 block inconclusive
C1CCc2c(nc3nnnn3c2NC2CCCC2)C1	none
FC(F)(F)c1ccccc1NC(=S)NC1CCN(Cc2ccccc2)CC1	none (no result: HPGD inh, PNC assembly inh)
CC1(C)CC(=O)C(C=NCCN2CCN(C(=O)C34CC5CC(CC(C5)C3)C4)CC2)=C(O)C1	ALDH1A1 block 7.9µM
COc1ccc(CCN(C)CCCOc2ccc(S(=O)(=O)c3[nH]c4ccccc4c3C(C)C)cc2)cc1OC	none (no result: PNC assembly inh)
CCNC(=O)c1ccccc1-c1nc(-c2ccccc2Cl)no1	HPGD inh inconclusive
COc1ccccc1NC(CC(=O)c1ccccc1)C(=O)OCC(=O)c1ccc(F)cc1 (centres undefined)	ALDH1A1 block 13µM
CCOC(=O)c1cc(CC)sc1NC(=O)CSc1nc2ccccc2c(=O)n1Cc1ccco1	PNC assembly inh inconclusive
CCOC(=O)C1=C(C)NC(=O)NC1c1ccc(-c2ccccc2F)o1 (centres undefined)	ALDH1A1 block 20µM, PNC assembly inh inconclusive
Cc1ccc(S(=O)(=O)N2CCN(S(=O)(=O)N3CCCCCC3)CC2)cc1	none (no result: HPGD inh, PNC assembly inh)
O=C(CSc1ccc(Cl)cc1)Nc1ccccc1N1CCN(C(=O)c2ccccc2)CC1	ALDH1A1 block inconclusive
CCOc1c2ccc(C(=O)NCc3ccc(C)cc3)cc2nn1CCOC	ALDH1A1 block inconclusive, HPGD inh inconclusive
Cc1ccc(C(=O)Nc2cc(C(C)C)c(O)c(C(C)C)c2)cc1	none
Cc1csc(NC(=O)CSc2nnc3ncccn23)n1	PNC assembly inh inconclusive (no result: HPGD inh)
CCOC(=O)N1CCC(NC(=O)c2csc3c2CCCC3)CC1	ALDH1A1 block inconclusive
COc1cccc(NC2=Nc3cccc4cccc2c34)c1	PNC assembly inh inconclusive
Cc1ccc(C)c(S(=O)(=O)Nc2ccc3scnc3c2)c1	ALDH1A1 block 1.8µM
O=C(c1ccccc1)c1c[nH]c(C(=O)C(Cl)(Cl)Cl)c1	ALDH1A1 block 3.5µM (no result: HPGD inh, PNC assembly inh)
COc1cccc(Cn2c(=O)c(C)nc3cnc(OCc4ccccc4)nc32)c1	ALDH1A1 block inconclusive (no result: PNC assembly inh)
NNC(=O)c1nnn(-c2nonc2N)c1CN1CCc2ccccc2C1	ALDH1A1 block 4µM (no result: HPGD inh, PNC assembly inh)
COCCn1nnnc1SCC(=O)Nc1ccc2c(c1)OCO2	ALDH1A1 block 20µM (no result: HPGD inh, PNC assembly inh)
Cc1cccc(OCCCC(=O)N2CCCc3ccccc32)c1C	none
Nc1cc2nsnc2cc1Br	ALDH1A1 block 7.9µM
Cn1cccc1-c1cc(C(=O)N2CCc3c([nH]c4ccccc34)C2c2ccccn2)[nH]n1 (centres undefined)	ALDH1A1 block 13µM (no result: HPGD inh, PNC assembly inh)
COc1ccc(Nc2ncnc3ccccc23)cc1	PNC assembly inh inconclusive
CCOc1ccc(-c2cc(NC(=O)Cn3ncc4c3-c3ccccc3OC4)on2)cc1OCC	none
COc1ccc(C)cc1NC(=O)C(=O)NNC(=O)c1ccco1	none
CCCN(CCC)C1=CC(=[N+]2CCCC2)CC(C)(C)C1	PNC assembly inh inconclusive
CS(=O)(=O)N1CCC2(CCN(Cc3ccncc3)CC2)CC1	none (no result: PNC assembly inh)
Cc1c(NC(=S)N/C(=N/S(=O)(=O)c2ccc(Cl)cc2)c2ccccc2)c(=O)n(-c2ccccc2)n1C	ALDH1A1 block 8.9µM (no result: HPGD inh, PNC assembly inh)
O=C(CCc1ccccc1)N1CCN(c2ccccn2)CC1	ALDH1A1 block inconclusive
Cc1ccc(Cl)cc1N(Cc1ccc(C(=O)NCc2cccnc2)cc1)S(=O)(=O)c1ccccc1	none
Cn1c(CCN2CCCCC2)nc2cc(NS(=O)(=O)c3ccc(Cl)cc3)ccc21	ALDH1A1 block inconclusive, PNC assembly inh -93
Cc1cc(NCc2ccco2)n2ncnc2n1	PNC assembly inh -119
O=C(CO/N=C/c1ccc(OC(F)F)cc1)NC1CCCCCC1	none (no result: HPGD inh, PNC assembly inh)
O=C(CCN1CCCCC1)c1ccc2c(c1)OCCO2	ALDH1A1 block 0.1µM, PNC assembly inh inconclusive
Oc1ccc(C(=S)N2CCCCC2)cc1	ALDH1A1 block 22µM, HPGD inh inconclusive, PNC assembly inh inconclusive
O=C1COc2ccc(-c3csc(NCC4CCCO4)n3)cc2N1 (centres undefined)	none
COc1ccc(COC(=O)c2ccc(N3CCCC3=O)cc2)cc1F	HPGD inh 14µM
O=C(CNC(=O)C1COc2ccccc2O1)N/N=C/c1ccc(O)cc1O (centres undefined)	ALDH1A1 block inconclusive
COc1ccc(NC(=O)C2CCN(C(=O)c3cccs3)CC2)c(OC)c1	none
CCOc1ccccc1N1CSC2=C(C#N)C(c3c(OC)ccc4ccccc34)CC(=O)N2C1 (centres undefined)	ALDH1A1 block 4.5µM, HPGD inh 7.1µM, PNC assembly inh -106
CN(CC#CC(O)(c1ccccc1)c1ccccc1)C(C)(C)C	none (no result: HPGD inh, PNC assembly inh)
COc1ccc2c(c1OC)C(=O)OC2[C@H]1c2c(cc3c(c2OC)OCO3)CCN1C (some centres undefined)	none (no result: PNC assembly inh)
CCOC(=O)C1CCN(C(=O)Nc2ccc3c(c2)nc(C)n3C)CC1	none
CCCCOC(=O)c1ccc(NC(=S)NC(=O)c2c(Br)c(C)nn2C)cc1	ALDH1A1 block 3.98µM
CCCNC(=O)c1cnc(Sc2ncc(C(F)(F)F)cc2Cl)n1C	none
O=C1CCCCCN1CP(=O)(O)CCc1ccccc1	none
Cc1cc(=O)[nH]c2c(N=Nc3ccc(O)cc3)c(N)nn12	ALDH1A1 block 18µM (no result: HPGD inh, PNC assembly inh)
CCOc1ccc(-n2c(SCC(=O)Nc3ccccc3C)n[nH]c2=O)cc1	none
CC(=O)NC1=NN(C(C)=O)C(c2ccccc2)S1 (centres undefined)	none (no result: HPGD inh, PNC assembly inh)
S=C(c1cn(Cc2ccc(Br)cc2)c2ccccc12)N1CCOCC1	none
CC(=O)OC1CC2C(C)(C)C(O)CC[C@@]2(C)C2CC[C@@]3(C)C(c4ccoc4)OC(=O)C4OC43[C@]12C (some centres undefined)	none (no result: PNC assembly inh)
CCOC(=O)c1c(-c2ccc(OC)cc2)csc1/N=C/C1C(=O)CCCC1=O	ALDH1A1 block 5.01µM (no result: HPGD inh, PNC assembly inh)
CCCCCCCCN	ALDH1A1 block inconclusive (no result: PNC assembly inh)
Cc1ccc(Cn2ccc(NC(=O)c3c(-c4ccccc4Cl)noc3C)n2)cc1	none
COc1cc(C(=S)N2CCOCC2)ccc1OC(=O)c1cc([N+](=O)[O-])c(C)c([N+](=O)[O-])c1	PNC assembly inh inconclusive
O=C(NCc1cccs1)c1ccc(S(=O)(=O)N2CCCCC2)cc1	none (no result: HPGD inh, PNC assembly inh)
O=[N+]([O-])c1ccccc1Oc1ccccc1Cl	HPGD inh 32µM
O=S(=O)(Nc1ccc(Cl)cc1)c1ccc(N2CCOCC2)c(NC(=S)NC2CC2)c1	ALDH1A1 block 8.91µM (no result: HPGD inh, PNC assembly inh)
